# Compounds without any hit were thinned out: in the full panel of roughly 83,000, 20% have a hit.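 Cells were grown in 96-well plates and exposed to the test compound at a single concentration for 48 hours; results are reported as percent growth, with values below 10 considered active.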 Unmarked numbers belong to inactive results. Active and inactive are the calls of the source.
# Key:
# Test in all cases: NCI-60 one-dose screen, 48 h (100 = growth as untreated, 0 = no growth, -100 = all killed)
# Settings in all cases: 10 µM unless noted
# [1] = test system: DU-145 prostate
# [2] = test system: K-562 leukemia
# [3] = test system: MALME-3M melanoma
# [4] = test system: MDA-MB-231 breast
# [5] = test system: RXF 393 renal
# [6] = test system: SF-268 CNS
# [7] = test system: SF-295 CNS
# [8] = test system: SF-539 CNS
# [9] = test system: UACC-257 melanoma
# [10] = test system: M14 melanoma
Structure (SMILES),growth [1],growth [2],growth [3],growth [4],growth [5],growth [6],growth [7],growth [8],growth [9],growth [10]
CN(C)C(=S)SCN1C(=O)c2ccc([N+](=O)[O-])cc2S1(=O)=O,94.3%,77.8%,92.8%,106%,113%,99.9%,101%,102%,102%,103%
Cn1c2c(cc(S(=O)(=O)c3ccccc3)c1=O)CCc1c-2cnn1-c1ccccc1Cl,120%,95.5%,108%,101%,111%,106%,87.9%,90.2%,89.8%,110%
NS(=O)(=O)c1cc(Br)c2c(c1)S(=O)(=O)NCN2,108%,80.6%,121%,118%,174%,103%,104%,101%,94.5%,109%
O=C1/C(=C/c2ccccc2F)CNC/C1=C\c1ccccc1F,-11.6% (active),5.7% (active),-9.46% (active),-2.14% (active),-86.2% (active),-11.4% (active),-17.3% (active),-33% (active),-46.1% (active),-47.3% (active)
O=C1NC(=O)C2(CCCC2C(=O)O)N1 (stereo not given),120%,98%,140%,105%,117%,109%,99.8%,101%,86.7%,106%
COc1ccc(NC(=O)c2ccc3c(c2)nc(-c2ccc(Cl)cc2)n3-c2cc(C(C)(C)C)[nH]n2)cc1,90.2%,86%,91.1%,95.4%,79.1%,76.2%,67.8%,87.6%,96.4%,82.3%
O=C1c2ccccc2-c2nnc(-c3ccc(Br)cc3)cc21,55.8%,16.5%,-3.82% (active),14.1%,33.7%,59.3%,13.6%,56.7%,52.6%,37.2%
Cc1oc2c(c1C(=O)N1CC[C@@H](N)C1)C(=O)c1c(c(O)c3ccccc3c1O)C2=O,24%,3.82% (active),53.2%,35.2%,48.9%,16%,29.9%,46.9%,74.8%,38.8%
Cc1cc(=O)c2c(C)ccc(C)c2[nH]1,115%,109%,102%,99.3%,90.7%,96.8%,91.4%,107%,80.5%,97.8%
N#CC1=C(N)Oc2cc(N)ccc2C1c1ccc(F)cc1 (stereo not given),93.1%,24.8%,71.9%,83.4%,74.9%,81.9%,72.2%,83.6%,95.6%,51.1%
COc1nc2c(cc1S(=O)(=O)c1ccccc1)CCc1c-2cnn1-c1ccccc1,95.4%,54.1%,69.2%,89.2%,94.4%,86.8%,84.9%,79%,78.2%,80.7%
COC(=O)c1c2c(c(C)[n+]([O-])c1C)C(=O)C=C(NCc1cccc(OC)c1)C2=O,-99.1% (active),-23.6% (active),-98.9% (active),-17.4% (active),-46.7% (active),-16.1% (active),-97.5% (active),-92.3% (active),-87.1% (active),-83.4% (active)
COc1ccc(C2CC(c3cc(OC)c(OC)c(OC)c3)=NN2c2ccc(S(N)(=O)=O)cc2)cc1 (stereo not given),85.7%,33.1%,101%,51.3%,79.3%,72.9%,55.2%,77.8%,73.7%,64.6%

# Reference: PubChem BioAssay (NCI)
